Reference: the supplement of paper PMC10720658
± gives the standard deviation of the averaged measurements.

System: AEK1 (Tb927.3.2440)
Assay: percent reduction in TR-FRET probe signal relative to DMSO control; higher = stronger displacement of ATP-site probe (binding)
Conditions: 1 µM; incubation time 1 h

Oc1c(F)cc(-c2cnccc2-c2ccc(N3CCOCC3)cc2)cc1F and Cc1c(Cn2c(C)nc3c(C(=O)O)cc(N4CCOCC4)cc32)cccc1C(F)(F)F are within error of each other in “percent reduction in TR-FRET probe signal” value (from here on “percent reduction”): 8.04 ± 13% for the first, 1.17 ± 7.4% for the second.

Cc1[nH]c(/C=C2\C(=O)Nc3ccc(S(=O)(=O)Cc4c(Cl)cccc4Cl)cc32)c(C)c1C(=O)N1CCC[C@@H]1CN1CCCC1 and CS(=O)(=O)N1CCN(Cc2cc3nc(-c4cccc5[nH]ncc45)nc(N4CCOCC4)c3s2)CC1 are within error of each other in “percent reduction” value: -5.64 ± 15% for the first, 4.23 ± 8.1% for the second.

Cc1ccc(Nc2nccc(N(C)c3ccc4c(C)n(C)nc4c3)n2)cc1S(N)(=O)=O [Pazopanib] and CN1CCN(c2cccc(Nc3nc4c(-c5ccc(S(C)(=O)=O)cc5)cccn4n3)c2)CC1 are within error of each other in “percent reduction” value: 7.95 ± 16% for the first, 7.3 ± 6.6% for the second.

Nc1ncnc2c1c(-c1cccc(OCc3ccccc3)c1)cn2[C@H]1C[C@@H](CN2CCC2)C1 and COC(=O)c1ccc2c(c1)NC(=O)/C2=C(\Nc1ccc(N(C)C(=O)CN2CCN(C)CC2)cc1)c1ccccc1 [Nintedanib (BIBF 1120)] are within error of each other in “percent reduction” value: 0.997 ± 12% for the first, 9.58 ± 14% for the second.

Going from Cl.O=C1NCCc2[nH]c(-c3ccncc3)cc21 to O=C(Nc1ccccc1C(=O)NC1CCCCNC1=O)c1cc2ccccc2s1 (stereo not drawn), the “percent reduction” value falls from 11.4 ± 8.5% to -0.533 ± 1.2%.

Nc1nc(N)c(N=O)c(OCC2CCCCC2)n1 and CNC(=O)CN1CCC(Oc2cc3c(Nc4cccc(Cl)c4F)ncnc3cc2OC)CC1 [Sapitinib (AZD8931)] are within error of each other in “percent reduction” value: -2.92 ± 9% for the first, -5.78 ± 5.4% for the second.

For Cc1c(F)cc(C(=O)NC2CC2)cc1-c1ccc(C(=O)NCC(C)(C)C)cn1, the “percent reduction” value was -10 ± 9.6%.
